From PubChem BioAssay (EPA / NIEHS)
Records with an inconclusive call do not appear. Active and inactive are the calls of the source. Rule for the calls: active = hit-call score of the fitted dose curve at least 0.9, where 1 is the maximum; inconclusive = response in the unintended direction; inactive = score below 0.9.

target: human Histamine 1 Receptor (H1), HRH1 (gene 3269) (UniProt P35367); assay: NVS_GPCR_hH1: NovaScreen (NVS) G Protein-Coupled Receptor Assay for human Histamine 1 Receptor (H1) (AID 2283268)
Sequence (P35367 whole entry, looked up): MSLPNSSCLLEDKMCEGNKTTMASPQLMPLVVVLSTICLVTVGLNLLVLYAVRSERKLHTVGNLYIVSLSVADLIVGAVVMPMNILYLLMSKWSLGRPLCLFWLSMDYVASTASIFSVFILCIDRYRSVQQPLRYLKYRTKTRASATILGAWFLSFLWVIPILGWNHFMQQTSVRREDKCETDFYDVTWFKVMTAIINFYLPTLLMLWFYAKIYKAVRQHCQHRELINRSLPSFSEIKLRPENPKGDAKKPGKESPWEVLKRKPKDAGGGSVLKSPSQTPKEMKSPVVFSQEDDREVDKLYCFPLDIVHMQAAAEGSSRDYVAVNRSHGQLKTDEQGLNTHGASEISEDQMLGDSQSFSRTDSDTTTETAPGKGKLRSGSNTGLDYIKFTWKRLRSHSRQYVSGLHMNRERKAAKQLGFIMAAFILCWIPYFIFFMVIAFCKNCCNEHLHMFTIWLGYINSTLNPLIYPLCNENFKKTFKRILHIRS
Method: NVS_GPCR_hH1 is a biochemical, single-readout assay that uses extracted gene-proteins in a cell-free assay. Measurements were taken 1 hour after chemical dosing in a 96-well plate.NVS_GPCR_hH1 is one of one assay component(s) measured or calculated from the NVS_GPCR_hH1 assay. It is designed to make measurements of radioligand binding, a form of binding reporter, as detected with scintillation counting signals by Filter-based radiodetection technology.Data from the assay component NVS_GPCR_hH1 was analyzed into 1 assay endpoint. This assay endpoint, NVS_GPCR_hH1, was analyzed in the positive analysis fitting direction relative to DMSO as the negative control and baseline of activity. Using a type of binding reporter, loss-of-signal activity can be used to understand changes in the binding as they relate to the gene HRH1. Furthermore, this assay endpoint can be referred to as a primary readout, because the performed assay has only produced 1 assay endpoint. To generalize the intended target to other relatable targets, this assay endpoint is annotated to the gpcr intended target family, where the subfamily is rhodopsin-like receptor.
Binding assays used specific radioligands (tritiated, iodinated) with non-radioactive competitive displacement ligands in agonist or antagonist protocols (as indicated) and various reference compounds and inhibitors to titrate specific binding to receptors and transporters. Most enzyme assays (CYPs, kinases, phosphatases, proteases, HDACs) used recombinant protein and specific substrates (fluorescence mostly, some colorimetric and radioactive) and inhibitors, followed by a biochemical separation of substrate and product. All assays for the biochemical HTS were initially run in duplicate at a single concentration (10 uM for CYP450 assays and 25 uM for all others). […] Each assay was run with positive and negative controls, and concurrent controls on every plate. The follow-up (secondary) screen tested active chemical-pairs in concentration series, as well as a few additional assays not tested in the primary screen, some selected negative inactives, and several cases re-run in the concentration series for confirmatory purposes.

| SMILES | AC50 |
| --- | --- |
| O=P(OC(CCl)CCl)(OC(CCl)CCl)OC(CCl)CCl | 19.8 µM (active) |
| CCc1cc(SCc2sc(-c3ccc(C(F)(F)F)cc3)nc2CN2CCN(c3ccc(OC)cc3)CC2)ccc1OCC(=O)O | 25 µM (active) |
| COc1cccc(-c2ccc(/C=C\CN3CCCCCC3)cc2Cl)c1 | 11.1 µM (active) |
| Cc1[nH]cnc1C[C@H]1CCc2c(C)c3ccccc3n2C1=O | 4.88 µM (active) |
| CCOC(=O)c1ccc(C2CCC(NC[C@H](O)COc3ccc(O)c(NS(C)(=O)=O)c3)CC2)cc1 (stereo not given in full) | 18.6 µM (active) |
| Cn1c(=O)cc(Oc2ccc(F)cc2F)c2cnc(NCC(C)(C)O)nc21 | 6.95 µM (active) |
| CCOc1cccc(-n2cc(C(=O)N3CCN(c4cc(C(=O)O)c5ccccc5c4)CC3)nc2-c2ccc(C)cc2)c1 | 23.8 µM (active) |
| CCCN(C1CCN(C(=O)C2CCNCC2)CC1)[C@@H]1CCc2ccc(OC)cc2C1 | 12.1 µM (active) |
| O=c1[nH]c2ccc(S(=O)CCN3CCC(Cc4ccc(F)cc4)CC3)cc2o1 (stereo not given) | 0.522 µM (active) |
| CCOC(=O)COc1ccc2c(c1)CC(NCC(O)c1cccc(Cl)c1)CC2 (stereo not given) | 20.1 µM (active) |
